Assay outcomes (PubChem BioAssay)
SMN2 splice enh = qHTS Assay for Enhancers of SMN2 Splice Variant Expression. AID 1458, 2008. Potency, µM (top dose mostly 46.1 µM), actives largely listed as activators. HEK293 SMN2-luciferase splicing reporter, luminescence, 30-36 h. 210,000 tested, 2.8% active; further: nearly all actives have a fitted effect of over 55% in size
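HEK293 cells carry an SMN2 minigene-luciferase reporter in which exon 7 inclusion puts luciferase in frame. Cells were seeded at 2000 cells/well, attached for 10-12 hours, then exposed to compounds for 30-36 hours at 37C before ONE-Glo luminescence.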
ELG1 genotox = qHTS screen for small molecules that induce genotoxicity in human embryonic kidney (HEK293T) cells expressing luciferase-tagged ELG1; HEK293T ELG1-luciferase reporter, luminescence, 16 h; Potency, µM (top dose mostly 46 µM), most hits filed as activators; 330,000 tested, 1.3% active; further: nearly all actives have a fitted effect of over 60% in size
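ELG1-luciferase HEK293T cells, 2,000/well; compound pinned in; 16 hr, 37 °C, 5% CO2; ONE-Glo, 30 min RT; luminescence on CCD imager.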
KinaseGlo FLuc = Counterscreen for Luciferase (Kinase-Glo TM) Inhibition. Potency, µM (highest dose often 38.3 µM), usual class: inhibitors. 200,000 tested, 0.28% active. Luciferin 4-monooxygenase (Photuris pensylvanica), Q27757. Kinase-Glo luciferase, ATP luminescence, 8 min. AID 1379, 2008; further: nearly all actives have a fitted effect of over 60% in size
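Compounds were added to a substrate mix at pH 7.2 (50 mM imidazole, 10 uM ATP, within the enzyme's linear range), followed by Kinase-Glo detection reagent; luminescence was measured after 8 minutes at ambient temperature.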
FLuc modulator = qHTS profiling assay for firefly luciferase inhibitor/activator using purifed enzyme and Km concentrations of substrates (counterscreen for miR-21 project); Luciferin 4-monooxygenase (Photinus pyralis), P08659; purified FLuc, Km substrates, luminescence inhibition; Potency, µM (series often up to 57.5 µM), usual class: inhibitors; 360,000 tested, 6.9% active; AID 588342, 2011; further: nearly all actives have a fitted effect of over 55% in size
Target sequence (P08659 whole entry, looked up): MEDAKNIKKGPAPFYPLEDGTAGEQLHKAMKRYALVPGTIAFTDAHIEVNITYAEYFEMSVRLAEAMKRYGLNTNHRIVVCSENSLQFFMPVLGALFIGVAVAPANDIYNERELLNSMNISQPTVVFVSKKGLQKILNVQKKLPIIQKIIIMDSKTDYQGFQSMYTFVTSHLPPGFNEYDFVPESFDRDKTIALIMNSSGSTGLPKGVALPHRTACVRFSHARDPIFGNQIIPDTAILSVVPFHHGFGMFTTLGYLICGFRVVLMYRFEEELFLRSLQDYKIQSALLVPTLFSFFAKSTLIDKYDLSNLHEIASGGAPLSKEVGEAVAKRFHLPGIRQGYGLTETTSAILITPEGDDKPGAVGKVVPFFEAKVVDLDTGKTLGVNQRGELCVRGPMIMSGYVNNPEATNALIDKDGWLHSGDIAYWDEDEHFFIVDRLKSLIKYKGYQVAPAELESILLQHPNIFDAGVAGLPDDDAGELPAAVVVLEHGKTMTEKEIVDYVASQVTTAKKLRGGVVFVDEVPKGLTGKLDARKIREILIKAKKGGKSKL
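Biochemical qHTS of compounds, final roughly 60 µM downward over six points, against 10 nM purified firefly luciferase using Km concentrations of substrates (10 uM D-luciferin, 10 uM ATP) in Tris acetate pH 7.5 buffer; luminescence output.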
Rab9 prom act = qHTS Assay for Rab9 Promoter Activators; AID 485297, 2010; 320,000 tested, 2.8% active; Potency, µM (doses to about 9.22 µM), hits mostly activators; Huh7 Rab9 promoter-luciferase reporter, luminescence, 24 h; further: nearly all actives have a fitted effect of over 60% in size
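Measured in stably transfected Huh7 cells bearing a Rab9 promoter–luciferase construct: 24 h compound treatment at 37 °C, followed by luminescence detection.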
NPC1 prom act = qHTS Assay for NPC1 Promoter Activators | Potency, µM (highest dose often 9.22 µM), most hits filed as activators | AID 485313, 2010 | 320,000 tested, 2.4% active | Huh7 NPC1 promoter luciferase reporter, 24 h; further: nearly all actives have a fitted effect of over 60% in size
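Luminescence from an NPC1 promoter-driven luciferase reporter in stably transfected Huh7 cells was measured after 24 h compound treatment at 37 °C, followed by 10 min ambient incubation with luciferase detection reagent.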
A number is an active result; n = inactive; u = inconclusive; x = no result shown; [ ] = dose if it differs, or a comment. Most compounds without a hit are left out; they make up all but 7.3% or so of the library. The call rests on the fitted dose curve; in most records, active means well fitted curve in the direction sought with a large enough effect; inconclusive means small, poorly fitted or top-dose-only effect, or another doubt; inactive means no such curve, though single readings can be large; an effect the other way counts as inactive or inconclusive.

SMILES	SMN2 splice enh	ELG1 genotox	KinaseGlo FLuc	FLuc modulator	Rab9 prom act	NPC1 prom act
Cc1cc(Cl)c(S(=O)(=O)Nc2cccc(O)c2)cc1OCC(N)=O	4µM	n	n	n	n	n
COc1ccc(-c2nc(SCCOc3cc(C)ccc3C(C)C)n3[nH]c(=O)cc3n2)cc1	x	x	x	n	x	x
COc1ccc(Cl)cc1NC(=O)CSc1nc(-c2ccccc2)c2ccccc2n1	n	x	x	n	x	x
CC(C)(C)c1ccc2c(c1)OC(C(=O)N/N=C\c1ccccn1)CO2 (stereo unspecified)	n	n	n	n	n	n
O=C(O)CSc1nc2ccccc2[nH]1	n[9.22 µM]	n	n[7.66 µM]	n	n	n
Cc1ccc(/C=C(\C#N)c2nc3ccccc3[nH]2)s1	u	u	n	4.8µM	0.35µM	0.79µM
CCC(=O)Nc1cccc(C2=NOC3(C2)C[C@H](C(N)=O)N(C(=O)c2ccc(Cl)cc2)C3)c1 (stereo partly specified)	x	n	x	n	n	n
Cc1ccc(O)c(NC2=C(Cl)C(=O)N(Cc3ccccc3)C2=O)c1	n	n	n	21.3µM	n	n
COc1ccc(Br)cc1Cn1nnc(C(=O)Nc2cccc(SC)c2)c1N	n	x	x	n	x	x
Cc1ccsc1/C=N\NC(=O)c1cc(C(C)(C)C)[nH]n1	11µM	u	n	12µM	2.8µM	2.8µM
COC(=O)c1sc(NC(=O)c2cc3c(s2)CCCC3)nc1C	4.47µM	1.16µM	n	2.39µM	n[1.84 µM]	n
O=C(Nc1ncc(Cc2cccc(Cl)c2Cl)s1)C1CCCO1 (stereo unspecified)	15.8µM	16.4µM	n	10.7µM	3.55µM	u
CCc1cc(C(=O)Cc2ccccn2)c(O)cc1O	x	n	x	n	n	n
COc1ccc(NC(=O)CN(C)S(=O)(=O)c2ccc3nc(C)sc3c2)cc1	x	x	x	n	x	x
COc1cc(NC(=O)CSc2nc3ncccc3o2)cc(OC)c1	x	x	x	n	x	x
Cc1ccn2cc(C(=O)Nc3ccc4c(c3)OCCO4)nc2c1	u	5.8µM	n	1.9µM	1µM	1.4µM
O=C(Cn1ncn2nc(-c3ccccc3)cc2c1=O)NCc1ccccn1	x	n	x	10.7µM	n	n
Cc1ccc(O)c(NC(=O)C2CCCCC2)c1	x	n	x	n	n	n
CCCNc1ccc(S(=O)(=O)N(CC)CC)cn1	5.6µM	n	n	n	n	n
O=C(Nc1cccc(-c2nc3cc(Cl)ccc3o2)c1)c1cc([N+](=O)[O-])ccc1N1CCOCC1	n	x	x	n	x	x
CCOC(=O)c1cccc(NC(=O)Nc2ccc(OCC)cc2)c1	10µM	n	n	2.7µM	2.8µM	1.8µM
Cc1cc(O)c(C(C)(C)C)cc1Sc1cc(C(C)(C)C)c(O)cc1C	n	x	x	x	x	x
Cc1nc(Cl)cc(N/N=C/c2ccc(O)cc2O)n1	x	n	x	13.5µM	n	n
COc1cc(NC(=O)Cn2c(=O)n(Cc3ccccc3OC)c(=O)c3cccnc32)cc(OC)c1	n	x	x	n	x	x
O=C(Nc1cccnc1Cl)c1cc(-c2ccc(O)cc2)on1	x	u	x	u	n	n
SMILES	SMN2 splice enh	ELG1 genotox	KinaseGlo FLuc	FLuc modulator	Rab9 prom act	NPC1 prom act
O=C(Nc1cccc(-c2cn3cccnc3n2)c1)Nc1ccccc1F	n	n	n	13.5µM	u	n
CC(C)(C)C1CCc2c(C(=O)N/N=C/c3cccs3)csc2C1 (stereo unspecified)	14µM	n	n	5.4µM	u	u
O=C1c2ccccc2-c2nnc(-c3ccc(F)cc3)cc21	2.51µM	u	5.01µM	0.426µM	0.316µM	u
CCCC1=NN2C(=N)/C(=C\c3cc(C)n(Cc4ccccc4)c3C)C(=O)N=C2S1	x	n	x	u	n	n
Cc1ccn2c(Nc3ccc4c(c3)OCO4)c(-c3ccc(N(C)C)cc3)nc2c1	16µM	x	x	u	x	x
Cc1cc(NCc2ccccn2)n2nc(C)c(-c3ccc(Cl)cc3)c2n1	x	n	x	u	n	n
O=C(NCCN1CCOCC1)c1cc(-c2ccccc2Cl)on1	x	n	x	u	n	n
COc1ccc(CN(C(=O)c2oc3cc(C)c(C)cc3c2C)C2CCS(=O)(=O)C2)cc1OC (stereo unspecified)	x	n	x	n	n	n
COc1ccc(Cl)cc1-c1ccc(C(=O)O)o1	x	x	n	x	x	x
Cc1ccc2nc(Cc3ccc(N)cc3)oc2c1	u	11.6µM	n	13.5µM	3.16µM	3.55µM
CC1=CC2=NC(=O)/C(=C\c3cc(C)n(-c4ccccc4)c3C)C(=N)N2O1	n[1.84 µM]	n	n	5.36µM	n	n
NC(=O)COC(=O)/C=C/c1ccccc1[N+](=O)[O-]	n	n	n	n	n	n
CN(C)/C=C/C(=O)/C=C/c1ccc(Cl)cc1Cl	20µM	u	n	12µM	1µM	2.2µM
COc1cccc(Nc2nc(CC(C)=O)ns2)c1	n	u	n	u	n	u
O=C(NNc1nc2ccccc2o1)c1ccccc1	x	n	x	2.7µM	0.79µM	u
Cc1ccc(Cl)cc1N1CCN(C(=O)c2cc(S(=O)(=O)N3CCCCCC3)cn2C)CC1	x	x	x	n	x	x
Cc1ccc(S(=O)(=O)CCc2nc3ccccc3[nH]2)cc1	n	n	n	n	n	n
CCOC(=O)c1cc(-c2ccc(OC)cc2)n[nH]1	x	u	x	17µM	u	u
Cc1cc(Cl)ccc1OCC(=O)N(Cc1ccc(N(C)C)cc1)CC1CCCO1 (stereo unspecified)	n	x	x	n	x	x
CCNC(=S)Nc1ccc(-c2nc3ccccc3[nH]2)cc1	x	u	x	11µM	1.1µM	3.2µM
COc1ccccc1C=NNC(=O)c1ccccc1OCCOc1ccccc1	x	n	x	x	x	x
Cc1ccc(Cl)c2c(N=Nc3ccccc3)c(O)[nH]c12	x	u	x	1.2µM	u	u
c1ccn2cc(CSC3=NCCS3)nc2c1	u	u	n	19µM	u	u
CC(C)Oc1ccc(C(=O)Nc2c(C(=O)Nc3cccc(F)c3)oc3ccccc23)cc1	n	x	x	u	x	x
CC(NC(=O)CCc1nnc(-c2ccc(-c3ccccc3)cc2)o1)c1nccs1 (stereo unspecified)	10µM	n	n	17µM	n	n
SMILES	SMN2 splice enh	ELG1 genotox	KinaseGlo FLuc	FLuc modulator	Rab9 prom act	NPC1 prom act
Cc1c(CCC(=O)NCCCC(=O)O)c(=O)oc2cc3oc4c(c3cc12)CCCC4	x	n	x	19µM	n	n
Cc1nc(C#N)c(N/N=C/c2cccc(Cl)c2)o1	11µM	u	n	4.8µM	u	u
Cc1ccc(C(=O)NCC(=O)OCC(=O)NCCNC(=O)COC(=O)CNC(=O)c2ccc(C)cc2)cc1	x	n	x	n	n	n
COc1ccc(N=Cc2nc(-c3ccccc3)oc2OC(=O)c2ccccc2)cc1	n	u	n	10.7µM	u	n
Cc1ccc(OCC(=O)N/N=C\c2ccc(-c3cccc(C(=O)O)c3)o2)c(C)c1	n	n	n	6.7µM	n	n
CC(C)C(=O)Nc1ccc(-c2nc3cccnc3o2)cc1	4.5µM	u	n	2.7µM	0.5µM	0.56µM
CCOc1ccc(S(=O)(=O)NCCc2sc3nc(-c4ccc(F)cc4)nn3c2C)cc1	x	x	x	n	x	x
CCN1C(=O)/C(=C/c2ccc(N3CCCC3)cc2)NC1=S	n	n	n	19µM	n	n
COc1ccc(NC(=O)c2c(Cl)nc3ccccn23)cc1	u	u	n	u	3.2µM	n
Cc1noc(C)c1C(=O)Nc1nc2ccc(Cl)cc2s1	x	u	x	2.4µM	u	u
c1ccc(CNc2ccnc(-c3ccc4c(c3)OCO4)n2)cc1	12.6µM	x	n	x	x	x
